# Experimental data reported in the supplement of paper PMC3414501.
# Where a name gives a salt, the structure may show the parent alone.
# Tests used:
# [1] = tested on: S. cerevisiae SK1 pCDA2-eGFP (USY613), sporulating; experiment: CDA2-GFP sporulation assay sensitivity score (z-score vs DMSO controls); higher = stronger inhibition of sporulation, active = hit call of the paper;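 further: active if sensitivity score above 5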
# [2] = tested on: S. cerevisiae NKY1551 his4x/his4B, sporulating; experiment: HIS4 meiotic recombination assay sensitivity score (z-score vs DMSO controls); higher = stronger inhibition of sporulation/recombination, active = hit call of the paper;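 further: active if sensitivity score above 5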
# [3] = tested on: S. cerevisiae AD1-9 (efflux-pump deficient), vegetative growth in YPD; experiment: growth sensitivity score (doubling time z-score vs DMSO controls); higher = slower growth, strongly negative scores also mark growth inhibition (complete suppression), active = hit call of the paper
# Outline: (§1)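 Rich medium in microtiter plates was seeded with Saccharomyces cerevisiae strains BY4741 and AD1-9 at an OD600 of 0.065, and compounds were added as a 1:100 dilution of DMSO stock. A Tecan GENios reader recorded optical density every 15 min for 24 hours, with eight solvent-only wells in each experiment. Average doubling time was the time to reach a set generation point divided by generation number. The growth sensitivity score was the compound mean minus the solvent-only mean, divided by the solvent-only standard deviation.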
# [4] = tested on: S. cerevisiae BY4741 (wild-type), vegetative growth in YPD; experiment: as above
# Outline: as §1
SMILES,CDA2-GFP sporulation assay sensitivity score [1],HIS4 meiotic recombination assay sensitivity score [2],growth sensitivity score [3],growth sensitivity score [4]
"CC12CC3CC(C)(C1)CC(N)(C3)C2 [Memantine hydrochloride] (stock concentration (mM, diluted 1:100): 8.3)",2.32 (inactive),1.61 (inactive),-0.36 (inactive),-0.66 (inactive)
"Nc1ccc2cn[nH]c2c1 [6-Aminoindazole] (stock concentration (mM, diluted 1:100): 10)",2.67 (inactive),-0.24 (inactive),-1.63 (inactive),-0.64 (inactive)
"CCN1CCCC1CNC(=O)c1cc(S(=O)(=O)CC)c(N)cc1OC (stereo not drawn) [Amisulpride] (stock concentration (mM, diluted 1:100): 10)",-0.38 (inactive),-0.66 (inactive),-0.73 (inactive),-0.22 (inactive)
"CN(C)CCC[C@@]1(c2ccc(F)cc2)OCc2cc(C#N)ccc21 [Escitalopram oxalate] (stock concentration (mM, diluted 1:100): 7.9)",0.99 (inactive),6.6 (active),-1.47 (inactive),0.93 (inactive)
"CN1CCC(=C2c3ccccc3CC(=O)c3sccc32)CC1 [Ketotifen fumarate] (stock concentration (mM, diluted 1:100): 8.9)",4.44 (inactive),2.1 (inactive),-0.77 (inactive),0.49 (inactive)
"O=C1C(c2c(O)[nH]c3ccccc23)=Nc2ccccc21 [Indarubicin] (stock concentration (mM, diluted 1:100): 10)",9.61 (inactive),-1.36 (inactive),-1.23 (inactive),-1.62 (inactive)
"COCCCOc1ccnc(C[S+]([O-])c2nc3ccccc3[nH]2)c1C (stereo not drawn) [Rabeprazole] (stock concentration (mM, diluted 1:100): 10.6)",11.4 (active),3.07 (inactive),31.5 (active),12.2 (active)
"CC=CC(=O)N(CC)c1ccccc1C [Crotamiton] (stock concentration (mM, diluted 1:100): 10.3)",2.32 (inactive),3.54 (inactive),0.99 (inactive),-0.07 (inactive)
"O=C1c2cccc3c2[C@H](CCC3)CN1[C@@H]1CN2CCC1CC2 [Palonosetron hydrochloride] (stock concentration (mM, diluted 1:100): 10)",8.71 (inactive),5.73 (active),2.17 (active),-1.82 (inactive)
"O=C(NCCO[N+](=O)[O-])c1cccnc1 [Nicorandil] (stock concentration (mM, diluted 1:100): 10)",-0.11 (inactive),0.03 (inactive),-1.47 (inactive),-2.59
"CCC1=C(C)CN(C(=O)NCCc2ccc(S(=O)(=O)NC(=O)N[C@H]3CC[C@H](C)CC3)cc2)C1=O [Glimepiride] (stock concentration (mM, diluted 1:100): 7.7)",0.5 (inactive),1.27 (inactive),1.1 (inactive),-0.03 (inactive)
"O=C(O)/C=C/c1ccc(Cn2ccnc2)cc1 [Ozagrel hydrochloride] (stock concentration (mM, diluted 1:100): 8.6)",0.27 (inactive),0.54 (inactive),0.64 (inactive),2.72 (active)
"O=c1[nH]c(=O)n(C2CCCO2)cc1F (stereo not drawn) [Ftorafur] (stock concentration (mM, diluted 1:100): 10)",0.02 (inactive),0.93 (inactive),-0.92 (inactive),0.14 (inactive)
"C[C@]12C[C@H](O)[C@H]3[C@@H](CCC4=CC(=O)CC[C@@]43C)[C@@H]1CC[C@@H]2C(=O)CO [Corticosterone] (stock concentration (mM, diluted 1:100): 10)",3.57 (inactive),1.37 (inactive),2.14 (active),-0.97 (inactive)
"CCCCc1nc(Cl)c(CO)n1Cc1ccc(-c2ccccc2-c2nnn[nH]2)cc1 [Losartan potassium] (stock concentration (mM, diluted 1:100): 9.2)",-0.41 (inactive),-1.2 (inactive),-1.21 (inactive),-0.26 (inactive)
"CCCc1nc(C)c2c(=O)nc(-c3cc(S(=O)(=O)N4CCN(CC)CC4)ccc3OCC)[nH]n12 [Vardenafil citrate] (stock concentration (mM, diluted 1:100): 7.2)",4.72 (inactive),-0.18 (inactive),0.43 (inactive),-0.19 (inactive)
"C[C@@H](O)[C@H]1C(=O)N2C(C(=O)O)=C(S[C@@H]3CN[C@H](C(=O)N(C)C)C3)[C@H](C)[C@H]12 [Meropenem] (stock concentration (mM, diluted 1:100): 11.4)",-2.33 (inactive),-1.58 (inactive),0.68 (inactive),-1.19 (inactive)
